Laboratory results reported in PubChem BioAssay AID1220 (Sanford-Burnham Center for Chemical Genomics, 2008).
About 1,300 (0.68%) of roughly 190,000 compounds were called active. The entries come from a sample that favours actives as a whole. A number with no mark means an inactive call. No stated cut-off is given here; in the data, active means inhibition above about 50%; inactive means the rest.

biological target: Mannose-6-phosphate isomerase (Homo sapiens) (UniProt P34949); experiment: MPI inhibition at elevated mannose 6-phosphate – biochemical, fluorescence intensity, high mannose 6-phosphate, primary screen (AID 1220); conditions: recombinant PMI enzyme, coupled fluorescence intensity; at 20 µM; hits give high values
Sequence (P34949 whole entry, looked up): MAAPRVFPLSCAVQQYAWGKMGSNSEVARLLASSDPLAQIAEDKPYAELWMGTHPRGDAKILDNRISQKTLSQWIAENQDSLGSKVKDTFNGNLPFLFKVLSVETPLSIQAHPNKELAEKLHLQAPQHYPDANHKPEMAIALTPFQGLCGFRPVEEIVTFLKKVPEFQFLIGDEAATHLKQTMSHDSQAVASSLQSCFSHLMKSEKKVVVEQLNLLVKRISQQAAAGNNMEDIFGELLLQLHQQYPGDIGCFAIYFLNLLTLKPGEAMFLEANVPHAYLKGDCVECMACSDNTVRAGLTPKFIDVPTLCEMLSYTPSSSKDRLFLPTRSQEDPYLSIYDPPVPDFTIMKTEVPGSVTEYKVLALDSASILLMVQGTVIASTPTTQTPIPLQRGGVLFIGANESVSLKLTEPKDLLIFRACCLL

Row | Compound | inhibition
1 | COc1cccc(C2CC(c3c(Cl)cccc3Cl)n3nc(N)nc3N2)c1 (stereo not drawn) | 11.8%
2 | Oc1ccc2ccccc2c1/C=N/n1cnnc1 | 40.6%
3 | Cc1ccccc1N=Cc1c(O)n(-c2nccs2)c(=O)c2ccccc12 | 16.2%
4 | O=C(NCc1ccco1)C1Cc2ccccc2CN1C(=O)c1ccco1 (stereo not drawn) | -0.2%
5 | CCN(CC)CCNC(=O)CSc1c2c(nc3cc(Cl)ccc13)CCCC2 | 56.3% (active)
6 | CCOc1ccccc1CNc1ccc(O)cc1 | 59.4% (active)
7 | CC(C)C/C(O)=C/c1nc2cc(Cl)ccc2oc1=O | 55.1% (active)
8 | CCn1cc(C(=O)N2CCc3ccccc32)c(=O)c2cc(S(=O)(=O)N3CCCCCC3)ccc21 | 5.7%
9 | O=C(O)c1ccccc1C(=O)Nc1ccccn1 | 7.2%
10 | O=C(COc1cccnc1[N+](=O)[O-])NCc1ccco1 | 65.7% (active)
11 | Fc1cccc(Cl)c1/C=N/Nc1c(Cl)cncc1Cl | 8.5%
12 | CCCN1CCN(CCCNC(=O)CCn2nc(-c3ccccc3)ccc2=O)CC1 | -12.2%
13 | CC(C)=CCN1CCN(Cc2cnc(N3CCOCC3)s2)CC1CCO (stereo not drawn) | -6.5%
14 | Cc1c(O)ccc(NS(=O)(=O)c2ccccc2)c1C | 5%
15 | COC(=O)c1cccc(NC(=S)N2CCN(c3ccccc3F)CC2)c1 | 4.7%
16 | CCCCNC(=O)CSc1nc2ccccc2c(=O)n1C1CCCC1 | 0.1%
17 | COc1cc(-c2ccc(NC(=O)CN3CCC(C)CC3)c(OC)c2)ccc1NC(=O)CN1CCC(C)CC1 | 21%
18 | Cc1ccc2nsnc2c1S(=O)(=O)Nc1cccc2nsnc12 | 50.1% (active)
19 | Cc1ccc(N(Cc2ccc([N+](=O)[O-])cc2)C(=O)c2ccco2)cc1C | 4.7%
20 | CCOC(=O)C1(Cc2ccccc2C)CCCN(Cc2cc(OC)c(O)c(OC)c2)C1 (stereo not drawn) | 65.5% (active)
21 | COc1ccc(C(=O)CN(Cc2ccccc2)C2=NCCS2)cc1 | -4.2%
22 | COc1ccc(C(=O)/C=C/c2ccccc2)c(OC)c1 | 1.9%
23 | O=C(c1ccc(OC2CCN(Cc3ccccn3)CC2)cc1)N1CCCC(O)C1 (stereo not drawn) | -8.1%
24 | CCN(CC)c1ccc(C=Nc2cc(C)ccc2C)c(O)c1 | 58.3% (active)
25 | COCCn1c(N)c(C(=O)OCc2ccccc2)c2nc3ccccc3nc21 | 49.4%

Row | Compound | inhibition
26 | O=C(CCNc1ccc(F)cc1)c1cccc([N+](=O)[O-])c1 | 48.4%
27 | CN(C)c1ccc(C(=S)N2CCN(c3ccccc3)CC2)cc1 | 8.2%
28 | O=C(/C=C/c1ccc(-c2ccccc2[N+](=O)[O-])o1)c1ccc(F)cc1 | 34.1%
29 | O=C(c1ccc(-c2ccccc2)cc1)N1CCC(C(=O)N2CCCC2)CC1 | 5.4%
30 | O=C1CSC(c2cccc(Cl)c2Cl)N1c1ccccn1 (stereo not drawn) | 12.3%
31 | CC1(C)CC(=O)C(C=Nc2cccnc2/N=C/C2=C(O)CC(C)(C)CC2=O)=C(O)C1 | 58.8% (active)
32 | CCn1c(C)cc(C=C2C(=O)c3ccccc3C2=O)c1C | 20.2%
33 | CCOC(=O)c1nn(-c2ccc(C)c(C)c2)c(=O)c2c(N)scc12 | 54.4% (active)
34 | COc1ccc(CN2CCN(c3ccccn3)CC2)c(OC)c1 | -6.3%
35 | CC(C)(C)C(=O)NC(Nc1cccc2cccnc12)C(Cl)(Cl)Cl (stereo not drawn) | 60.1% (active)
36 | COC(=O)c1cc(C(=O)OC)cc(-n2c(C)cc(C(=O)COC(=O)CNS(=O)(=O)c3ccc(C)cc3)c2C)c1 | 6.4%
37 | N#CC1=C2SCN(c3ccc(F)cc3)CN2C(=O)CC1c1cccc(F)c1 (stereo not drawn) | 14.8%
38 | CC(C)Cc1nc(N2CCC(C(N)=O)CC2)c2nnn(Cc3ccccc3)c2n1 | -15%
39 | CC1CC(C)(C)Nc2ccc(OC(=O)c3ccco3)cc21 (stereo not drawn) | 25.5%
40 | COc1ccc(-n2c(N)c(C(=O)NCC3CCCO3)c3nc4ccccc4nc32)c(OC)c1 (stereo not drawn) | 45%
41 | CC(C)(CO)Nc1ccc([N+](=O)[O-])cc1[N+](=O)[O-] | 0.9%
42 | Cc1ccccc1Cc1ccc(Cl)nn1 | -8.8%
43 | CC(=O)N1CCN(C(=S)c2cccc([N+](=O)[O-])c2)CC1 | -0.6%
44 | CC(C)CC(=O)Nc1ccc2nn(-c3ccccc3)nc2c1 | 26.4%
45 | Cc1cccc(N2CSC3=C(C#N)C(c4ccc(C)o4)CC(=O)N3C2)c1 (stereo not drawn) | -1.2%
46 | Cc1ccc(OC(=O)C(F)(F)F)c2c1NCCC2 | 11.5%
47 | CCCc1cc(C(=O)Cc2ccc(C(=O)OCC)o2)c(O)cc1O | -51.6%
48 | CC1CC1C(=O)OCC(=O)NCc1ccc(Cl)cc1Cl (stereo not drawn) | -7.7%
49 | Cc1cc(C)nc(-n2nc(C)cc2NC(=O)CN2CCCC(C)C2)n1 (stereo not drawn) | 4.4%
50 | CCOc1cc(N2CCOCC2)c(OCC)cc1NC(=O)Cc1cccc(OC)c1 | 8.1%

Row | Compound | inhibition
51 | Cc1ccc(S(=O)(=O)/N=C2/C=C(Sc3ncn[nH]3)C(=O)c3ccccc32)cc1 | 88.3% (active)
52 | Cc1ccc2c(c1)/C(=N/N1C(=O)c3ccccc3C1=O)C(=O)N2 | 8.4%
53 | Cc1csc(NC(=O)c2ccc(OCC3CCCO3)cc2)n1 (stereo not drawn) | 1.2%
54 | O=C(Nc1nc(-c2ccc(Cl)cc2)cs1)NC1CCCCC1 | -7.6%
55 | N#C/C(=C\c1ccncc1)C(N)=O | 17.1%
56 | CCOC(=O)CCCNC(=O)COC(=O)c1cccc(C)c1O | -3.7%
57 | C=CCN(C(=O)CCC(=O)Nc1cc(C)on1)C(C(=O)NC1CCCC1)c1cccnc1 (stereo not drawn) | 12.1%
58 | CCC(NC(C)C)C(O)c1ccc(O)c2[nH]c(=O)ccc12 (stereo not drawn) | 11.5%
59 | CCN1C(=O)c2cccc3c(NC(=O)c4ccccc4)ccc1c23 | 27.7%
60 | O=C(Oc1cccc2cccnc12)c1cccc([N+](=O)[O-])c1 | 44.3%
61 | CCN1CCc2c(OCC(=O)N3CCC(C)CC3)cccc2C1=O | -8.8%
62 | Cc1nn(-c2ccccn2)c2c1-c1nc(N)ncc1CC2 | 40.6%
63 | CN(C)c1ccc(N/C=C/C(=O)C(F)(F)F)cc1 | 56.5% (active)
64 | CCCc1nc(SCC(=O)c2ccc(OC)cc2)c2c(=O)n(C)c(=O)n(C)c2n1 | -2.5%
65 | CCCn1c(=N)c(C(=O)NCC2CCCO2)cc2c(=O)n3cccc(C)c3nc21 (stereo not drawn) | 13.9%
66 | CCN1CCCc2cc(CN(CCN3CCOCC3)C(=S)Nc3ccc(OC)c(OC)c3)ccc21 | 22.3%
67 | O=C1S/C(=C\c2ccc(N3CCOCC3)o2)C(=O)N1c1ccccc1 | 53.8% (active)
68 | O=C(Oc1c(CN2CCOCC2)cc(Cl)c2cccnc12)c1ccccc1F | 51.4% (active)
69 | CCCn1c(/N=C/c2cc(OC)ccc2O)nc2ccccc21 | 13.5%
70 | COc1ccc(/C=C/C(=O)c2ccoc2)cc1 | 3.7%
71 | CCn1c(SCC(=O)N/N=C/c2ccc(C)o2)nnc1-c1ccccc1 | 3.1%
72 | C/C(=N\Nc1ccc(F)cc1F)c1ccc(N2CCOCC2)cc1 | -144%
73 | Cc1cc(C)cc(N2C(=O)CN(Cc3sccc3C)C2=S)c1 | 0.5%
74 | COc1ccccc1OCc1ccc(C(=O)NCc2cccnc2)o1 | 6.8%
75 | CC(=O)Nc1ccc(NC(=O)CCC(=O)OCC(=O)c2ccc(C)c([N+](=O)[O-])c2)cc1 | -5.6%

Row | Compound | inhibition
76 | COc1ccc(/C=N/NC(=O)Cn2c(Cc3ccc(OC)c(OC)c3)nc3ccccc32)cc1OC | 5.5%
77 | CCN(CC)c1ccc(NC2=C(Cl)C(=O)c3ccccc3C2=O)cc1 | 56.9% (active)
78 | O=C(NNC(=O)C1CC1c1ccccc1)c1ccccc1F (stereo not drawn) | -2.1%
79 | O=C(CNC(=S)N(CCCN1CCOCC1)Cc1cccs1)N1CCCCCC1 | 55.1% (active)
80 | O=C(NCCCN1CCOCC1)C(Sc1ccccc1)c1ccccc1 (stereo not drawn) | 9.2%
81 | O=[N+]([O-])c1ccc2nc(NCCCO)nc(-c3ccccc3)c2c1 | -39.7%
82 | O=C(CN1CCN(C2CCCCC2)CC1)Nc1ccc(Br)cc1 | -11.2%
83 | CC(C)N(C(=O)CSc1nnc(CN2CCCCCC2=O)n1-c1ccccn1)C(C)C | -4.7%
84 | CCCCN1C(=O)/C(=C(/C#N)C(N)=O)c2ccccc21 | 36.9%
85 | CCOC(=O)/C(C#N)=C/c1ccc(SC)cc1 | -6.5%
86 | COc1ccc(-n2c(C)cc(/C=N/Nc3nnc(C)n3N)c2C)cc1 | -12.8%
87 | CN(CCO)c1cc(N2CCC3(CC2)OCCO3)c2nonc2c1[N+](=O)[O-] | 34.9%
88 | Cc1ccc(C(=O)NCC(=O)OC(C)C(=O)NCCC2=CCCCC2)cc1C (stereo not drawn) | 4.6%
89 | OCc1ccc(O)c2ncccc12 | 28.8%
90 | O=C(O)C1CCCCC1C(=O)Nc1cccc2ccccc12 (stereo not drawn) | 54.6% (active)
91 | O=C(CNC(=S)N(CCCN1CCOCC1)Cc1cccs1)N1CCCC1 | -5%
92 | CN(CCO)c1nc(N)c2c(N)nc3c(c2c1C#N)CC(=O)N3Cc1cccs1 | 33.7%
93 | CCN(CC)c1ccc(NC(=O)c2ccccc2)cc1S(=O)(=O)Nc1ccccc1OC | 9.4%
94 | CCOc1ccc(-c2nc(C#N)c(NCC(C)C)o2)cc1 | -0.5%
95 | COC(=O)C1=C(C)N(CCc2ccc(OC)c(OC)c2)C(=O)/C1=C\c1ccc(O)cc1 | 6%
96 | CCCCC(=O)NC(c1ccco1)c1c(O)ccc2ccccc12 (stereo not drawn) | 30.3%
97 | Cc1cccc(OCCOCCN2CCNCC2)c1C | -5%
98 | COc1ccc(/C=N/Nc2nc(N3CCCC3)nc(N3CCCC3)n2)cc1 | 0.1%
